The list is not random: actives were taken first. Their share in the collection is about 19%.
HT1080 IDH1KD tx: qHTS for induction of synthetic lethality in tumor cells producing 2HG: qHTS for the HT-1080-IDH1KD cell line. HT-1080 IDH1 knockdown viability, ATP luminescence, 48 h. Potency, µM (series often up to 46.1 µM), inactives show top-dose activity, negative = toxicity, most hits filed as cytotoxic. hit rate 2% among 360,000. AID 686971, 2013;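 further: potency means the concentration at half of the fitted maximal effect; 0% = DMSO wells and -100% = cell-free medium wells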
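Assay cells: HT-1080 with IDH1 knockdown, 750 per well, RPMI/5% FBS. Exposure: 48 h at 37 °C following 2 h pre-incubation. Read: CellTiter-Glo luminescence; fitted concentration-response, curve class assigned.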
DT40 TDP1 CPT: qHTS for Inhibitors of human tyrosyl-DNA phosphodiesterase 1 (TDP1): qHTS in cells in presence of CPT | hit rate 12% among 420,000 | AID 686979, 2013 | Potency, µM (series often up to 46.2 µM), inactives show top-dose activity change, negative = growth inhibition, hits mostly inhibitors | chicken DT40 Tdp1-/-;hTDP1 cells + 20 nM CPT, ATP luminescence, 48 h; further: potency means the concentration at half of the fitted maximal effect; nearly all actives have a fitted effect of over 55% in size
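Chicken DT40 Tdp1-/- cells stably complemented with human TDP1 were seeded at 400 cells/well in medium containing 20 nM camptothecin, exposed to pin-transferred compounds, and grown at 37 °C for at least 48 hr. Viability was read as ATP luminescence.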
HT1080-NT tox: qHTS for induction of synthetic lethality in tumor cells producing 2HG: qHTS for the HT-1080-NT fibrosarcoma cell line; Potency, µM (doses to about 46.1 µM), for the others: top-dose activity, negative = less viability, usual class: cytotoxic; hit rate 1.6% among 360,000; AID 686970, 2013; HT-1080-NT fibrosarcoma viability, CellTiter-Glo ATP luminescence, 48 h;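 further: NT is the 2HG producing partner of a matched IDH1 knockdown line; potency means the concentration at half of the fitted maximal effect; 0% = DMSO-treated cells and -100% = media-only wells without cells; nearly all actives have a fitted effect of over 55% in size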
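Luminescent CellTiter-Glo readout after 48 hours of compound exposure at 37 degrees C defined viability of HT-1080-NT cells. Activity was normalized to DMSO wells and cell-free media wells; concentration-response curves were fitted and assigned curve classes.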
IL1B secr inh: qHTS for Inhibitors of Inflammasome Signaling: IL-1-beta AlphaLISA Primary Screen | activity change, % at 57.5 µM | hit rate 4.7% among 360,000 | THP-1 LPS/ATP IL-1B secretion, AlphaLISA, 16 h; active compounds read low; in the data active means activity change below about -50%; inconclusive means mostly about -30% to -49%
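Secreted IL-1B measured by AlphaLISA bead assay after 16 h compound exposure of THP-1 cells; compounds (final up to 57.5 uM) added 1 h before LPS (250 ng/mL) and ATP (1.25 mM) stimulation; lower signal means less secretion.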
TDP1 cell noCPT: qHTS for Inhibitors of human tyrosyl-DNA phosphodiesterase 1 (TDP1): qHTS in cells in absence of CPT; DT40 Tdp1-/- hTDP1 cells, no CPT, ATP luminescence, 48 h; Potency, µM (highest dose often 46.2 µM), for inactives: at the highest dose activity change, negative = growth inhibition, most hits filed as inhibitors; hit rate 15% among 420,000; AID 686978, 2013; further: potency means the concentration at half of the fitted maximal effect; nearly all actives have a fitted effect of over 55% in size
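Growth of hTDP1-complemented DT40 Tdp1-knockout cells is measured by ATP luminescence after at least 48 hr compound exposure at 37 °C, with DMSO substituting for the 20 nM CPT used in the parallel screen.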
ELG1 DNA repair: qHTS screen for small molecules that inhibit ELG1-dependent DNA repair in human embryonic kidney (HEK293T) cells expressing luciferase-tagged ELG1. Potency, µM (doses to about 46.1 µM), for the others: top-dose activity change, negative = inhibition, most hits filed as inhibitors. AID 504467, 2011. HEK293T ELG1-luciferase reporter, luminescence, 16 h; DNA damage induced by 5-fluorouridine. hit rate 2.3% among 330,000; further: potency means the concentration at half of the fitted maximal effect; nearly all actives have a fitted effect of over 55% in size
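Quantitative HTS, concentration-response format. 2,000 cells/well co-treated with 5-fluorouridine and compound, 16 hr in 5% CO2 at 37 °C; ONE-Glo luminescence read after 30 min.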
Starred values were filed as active, the others as inactive; i = inactive; ? = inconclusive; . = not tested or not shown; [ ] = another dose, or the depositor's remark. Unless noted, the call rests on the fitted dose curve; in most records, active means well fitted curve in the direction sought with a large enough effect; inconclusive means small, poorly fitted or top-dose-only effect, or another doubt; inactive means no such curve, though single readings can be large; an effect the other way counts as inactive or inconclusive. Unless noted, on the % scale 0 is the no-effect control and ±100 the full control effect.

SMILES | HT1080 IDH1KD tx | DT40 TDP1 CPT | HT1080-NT tox | IL1B secr inh | TDP1 cell noCPT | ELG1 DNA repair
CCc1ccccc1Nc1nn2c(=O)c3ccc(C(=O)NC4CCCCC4)cc3nc2s1 | . | 10µM* | . | . | 13µM* | .
CCOC(=O)CC(NC(=O)CCc1c(C)nc2cc(-c3ccccc3)nn2c1C)c1ccc(C)cc1 (stereo not drawn) | . | 16µM* | . | . | 18µM* | .
O=C1C=CC(=O)N1Cc1ccccc1 | 18µM* | 1µM* | 2.6µM* | -73* | 2.3µM* | -6%
O=C1c2ccccc2NC(c2cn[nH]c2-c2ccc(Cl)cc2)N1O (stereo not drawn) | ? | 16µM* | ? | 2 | 16µM* | -4%
CCc1cc2c(SCC(=O)NC3CCCC3)ncnc2s1 | -8% | ? | -3% | 9 | ? | .
Cc1cc(NC(=O)c2cc(-c3ccccn3)nc3c(Cl)cccc23)no1 | -7% | -18% | -8% | 17 | -14% | 9%
CC(=O)N1CCc2c(sc(NC(=O)C3CCCN3S(=O)(=O)c3cccs3)c2C(N)=O)C1 (stereo not drawn) | -7% | 21µM* | -12% | 69 | 16µM* | ?
CCSc1nc(-c2ccccc2F)nc2c1Cc1c(CO)cnc(C)c1O2 | . | -14% | . | . | -25% | .
CCOc1ccc(S(=O)(=O)Nc2cccc(C(=O)N3CCN(c4cccc(OC)c4)CC3)c2)cc1 | -10% | 23µM* | -2% | 39 | 18µM* | ?
Cc1ccc2oc(Nc3nc(-c4ccccc4)cc(=O)[nH]3)nc2c1 | ? | 3.3µM* | -4% | . | 4.6µM* | ?
Cc1cc(C)cc(OCCCn2ccnc2)c1 | 0% | -11% | 0% | 22 | -9% | 3%
Cc1cccc(N2CCN(C(=O)c3c(C)oc4ncnc(N5CCCCC5)c34)CC2)c1C | . | 16µM* | . | . | 8.2µM* | .
CSc1ncccc1C(=O)OCC(=O)c1[nH]c(C)c(C(C)=O)c1C | 2% | 18µM* | 1%[9.24 µM] | 0 | ? | -1%
COc1ccc(-n2c(CNC(=O)c3ccccc3C(F)(F)F)nnc2SC)cc1 | . | 6%[9.04 µM] | . | . | -9% | .
CC(=O)N1CCc2cc(S(=O)(=O)CCC(=O)NCc3ccc(Cl)cc3)ccc21 | -13% | ? | -19% | -9 | 21µM* | ?
Cc1nc(N2CCCC2)c2nnn(Cc3ccccc3Cl)c2n1 | 0% | 13µM* | 2% | 4 | 26µM* | -15%
Oc1cc2c(cc1O)[C@H](c1ccccc1)CNCC2 | . | 27µM* | . | . | 27µM* | .
O=C1[C@H](Cc2ccccc2)NCCCC[C@@H](c2ccc(Cl)cc2)N1Cc1ccc(Cl)cc1 | ? | ? | ? | -50* | ? | .
COc1ccc(N2C(=O)[C@@H]3[C@H](C2=O)[C@H]2c4ccccc4C=CN2[C@@H]3C(C)=O)cc1 | 21% | ? | 10% | 0 | 16µM* | 8%
CCOC(=O)C1CCN(C(=O)c2ccc(S(=O)(=O)Nc3ccccc3OC)cc2)CC1 | 0% | 9.2µM* | -6%[9.24 µM] | 36 | ? | -10%
CCCn1c(NC(=O)c2cccc(C)c2C)nc2ccccc21 | ? | 13µM* | ? | 9 | 15µM* | -25%
Cc1ccc(/C=N/NC(=O)c2nnn(-c3nonc3N)c2-c2ccc3c(c2)OCO3)s1 | -17% | -11% | -2% | 5 | -21% | -21%
O=C(CCc1ccccc1)N1CCN(c2ccc([N+](=O)[O-])cc2)CC1 | -11% | ? | 0% | -13 | 23µM* | ?
CN1CCN(c2ncc3nc(-c4cc(F)cc(F)c4)c(=O)n(C4CC4)c3n2)CC1 | . | ? | . | . | -18% | .
COc1ccc(OCc2cc(C(=O)NC(C)c3csc(C)n3)no2)c(Cl)c1 (stereo not drawn) | -4% | ? | -3% | 1 | ? | ?
SMILES | HT1080 IDH1KD tx | DT40 TDP1 CPT | HT1080-NT tox | IL1B secr inh | TDP1 cell noCPT | ELG1 DNA repair
O=C(Cc1ccc(F)cc1)NC1CC(=O)N(c2ccccc2)C1 (stereo not drawn) | . | 6% | . | . | 9% | .
Cc1noc(C)c1NC(=O)N(C)C[C@H]1Oc2c(NC(=O)Nc3ccc(C(F)(F)F)cc3)cccc2C(=O)N([C@H](C)CO)C[C@@H]1C | -3% | -2% | 0% | 0 | ? | 19%
CCOc1ccc(NC(=O)CC2C(=O)N(c3ccc(Cl)cc3)C(=O)N2Cc2cccs2)cc1 (stereo not drawn) | . | ? | . | . | 13µM* | .
Nc1nc(CN2CCN(c3ccccc3F)CC2)nc(N2CCCc3ccccc32)n1 | -14% | -7% | -1% | ? | -23% | -20%
COc1ccc([N+](=O)[O-])cc1NS(=O)(=O)c1ccc(C)cc1 | 2% | -17% | 3% | 8 | ? | -3%
COc1cc(SC)ccc1C(=O)Nc1ccc2ncccc2c1 | -20% | ? | ? | -12 | ? | ?
CCCNC(=O)Nc1cc(OC)c(OC)cc1Cc1nccc2cc(OC)c(OC)cc12 | -7% | -2% | -6% | ? | 9% | ?
COc1ccc(N(C(=O)c2cccc(C)c2)S(=O)(=O)c2ccc(Cl)cc2)cc1 | . | 18µM* | . | . | ? | .
CC1(OC(=O)C2CCCC2)C(=O)C=C2C=C(c3ccsc3)N(CC3CC3)C=C2C1=O (stereo not drawn) | 1% | -13% | 4% | 46 | ? | -13%
N=c1c(S(=O)(=O)c2ccc(Br)cc2)cc2c(=O)n3ccccc3nc2n1C1CCCCC1 | -2% | ? | -3% | 5 | ? | 18%
Cc1ccccc1NC(=O)C[n+]1cc(-c2ccccc2)n2c1CCC2 | 8% | 9% | 9% | -4 | -5% | -6%
CSc1nsc(SCC(=O)NCc2ccc(C)cc2)n1 | -1% | -11% | -5% | 7 | -30% | -2%
O=C(CN1c2ccccc2Sc2ccccc21)N/N=C/c1ccc([N+](=O)[O-])cc1 | -1% | ? | -14% | -9 | 21µM* | ?

Source: PubChem BioAssay (National Center for Advancing Translational Sciences (NCATS))
